# Bioassay records as filed in PubChem BioAssay.
# PINK1 expr mod – PINK1 expression modulation; AID 624263; 410,000 tested, 0.2% active; PINK1 immunofluorescence, high-content cytometry, 24 h; Potency, µM (highest dose often 76.6 µM), without a hit: top-dose activation (PINK1 increase), usual class: activators; active = well fitted activation curve with a large enough effect; inconclusive = small, poorly fitted or top-dose-only effect; cell line not stated here; note: % of control where 0% means no effect; nearly all actives have a fitted effect of over 65% in size
#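 Stable cell line, 250 cells/well, 12 h attachment; compounds pinned at 5 concentrations, 24 h; CCCP control. Fixed with nuclear dye, primary antibodies 12 h at 10 degrees C, secondary plus cell stain; laser-scanning cytometer read.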
# Nrf2 ARE act – activates Nrf2 signaling | AREc32 ARE-luciferase reporter (MCF7-derived line), luminescence, 24 h | Potency, µM (doses to about 46.1 µM), without a hit: at the highest dose activation, most hits filed as activators | 410,000 tested, 0.31% active | AID 624171; note: % of control where 0% means no effect; nearly all actives have a fitted effect of over 65% in size
#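 Reporter line AREc32 (ARE-Fluc), seeded overnight in OPTI-MEM with 5% FBS; compound pin-transferred, 24 hr at 37 deg C, 5% CO2; luminescent read-out.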
# Epigenetic derep – derepresses silenced GFP reporter in murine cells; AID 1865; 280,000 tested, 0.2% active; Potency, µM (top dose mostly 53.9 µM), for the others: at the highest dose GFP activation, actives largely listed as activators; murine LDR cells, GFP reporter derepression, 30 h; note: % of control where 0% means no effect; nearly all actives have a fitted effect of over 60% in size
#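 In this reporter-derepression format, murine cells bearing a silenced integrated CMV-GFP locus incubate with test compound (30 h, 37 C), then are washed and imaged; fluorescent objects of 20–120 um count as induced cells.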
# A549 tox-1 – kills or reduces viability of A549 cells in Nrf2 counter-screen; A549 ARE-Fluc cells, CellTiter-Fluor viability, 18-24 h; 390,000 tested, 0.16% active; Potency, µM (doses to about 46 µM), for the others: at the highest dose activity change, negative = cytotoxicity, hits mostly inhibitors; AID 504648; note: % is set by controls: 0 for no effect and ±100 for the full control effect
#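 A549 ARE-Fluc cells in 5% FBS OPTI-MEM, 5000 cells/well, rested 2 h then exposed to compounds in concentration-response for 18-24 h at 37 °C. Viability by CellTiter-Fluor fluorescence (Ex 405/Em 525) after 30 min; luciferase luminescence (BugLite, 15 min, RT) read afterwards.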
# Nrf2 inh – blocks Nrf2 signaling; A549 ARE-Fluc reporter, luciferase luminescence, 18-24 h; Potency, µM (titrated, usually from 46 µM), without a hit: at the highest dose activity change, negative = inhibition, actives largely listed as inhibitors; 360,000 tested, 2.1% active; note: % is set by controls: 0 for no effect and ±100 for the full control effect; nearly all actives have a fitted effect of over 60% in size
#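 Quantitative HTS in A549 cells stably bearing an antioxidant response element-firefly luciferase construct. Inhibition of Nrf2-driven transcription was scored by luminescence after 18-24 h of compound exposure at 37 °C.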
# FLuc counter 3 – blocks purified firefly luciferase in Nrf2 counterscreen. shares compounds with Nrf2 inh. purified firefly luciferase, luminescence inhibition. Potency, µM (doses to about 57.5 µM), for inactives: top-dose activity change, negative = inhibition, usual class: inhibitors. 1,400 tested, 4% active. AID 720522; note: % is set by controls: 0 for no effect and ±100 for the full control effect; nearly all actives have a fitted effect of over 65% in size
# Target sequence (P08659 whole entry, looked up): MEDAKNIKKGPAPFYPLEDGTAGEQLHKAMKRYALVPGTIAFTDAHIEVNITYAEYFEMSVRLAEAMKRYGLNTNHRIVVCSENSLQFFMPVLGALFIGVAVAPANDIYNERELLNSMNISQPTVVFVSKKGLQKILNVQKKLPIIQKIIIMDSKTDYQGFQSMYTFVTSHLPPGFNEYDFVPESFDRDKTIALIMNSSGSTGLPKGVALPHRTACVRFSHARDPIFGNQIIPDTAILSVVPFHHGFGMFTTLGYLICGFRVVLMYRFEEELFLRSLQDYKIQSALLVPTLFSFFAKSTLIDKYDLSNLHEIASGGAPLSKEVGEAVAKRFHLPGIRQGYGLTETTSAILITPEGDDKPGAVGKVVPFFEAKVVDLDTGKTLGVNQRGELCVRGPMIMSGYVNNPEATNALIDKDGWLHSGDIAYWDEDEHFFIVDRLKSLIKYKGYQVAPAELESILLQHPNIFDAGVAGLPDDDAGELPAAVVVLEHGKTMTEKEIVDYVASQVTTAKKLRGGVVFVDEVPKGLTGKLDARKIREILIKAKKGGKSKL
# A549 tox-2 – toxic to A549 ARE-Fluc cells in Nrf2 counterscreen. shares compounds with Nrf2 inh. Potency, µM (doses to about 46.1 µM), for inactives: at the top dose activity change, negative = cytotoxicity, usual class: inhibitors. 1,400 tested, 2% active. A549 ARE-Fluc cells, cytotoxicity counterscreen;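 note: cells exposed to compounds for 18 to 24 hours; % is set by controls: 0 for no effect and ±100 for the full control effect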
# ARE-Fluc inh – Nrf2 inhibition confirmed, A549 ARE-luciferase; shares compounds with Nrf2 inh; A549 ARE-firefly luciferase reporter, luminescence; Potency, µM (highest dose often 46.1 µM), for inactives: at the top dose activity change, negative = inhibition, usual class: inhibitors; 1,400 tested, 74% active; note: % is set by controls: 0 for no effect and ±100 for the full control effect; nearly all actives have a fitted effect of over 65% in size
# * hit, by the source's call; ? = inconclusive; nt = not tested or not shown; [ ] = another dose, or the depositor's remark. The list is not random: actives were taken first. Their share in the collection is about 2.4%. Unless noted, calls come from the whole dose curve; as a rule, active = well fitted curve in the direction sought with a large enough effect; inconclusive = small, poorly fitted or top-dose-only effect, or another doubt; inactive = no such curve, though single readings can be large; an effect the other way counts as inactive or inconclusive. Potency is the fitted concentration of half-maximal effect.
SMILES,PINK1 expr mod,Nrf2 ARE act,Epigenetic derep,A549 tox-1,Nrf2 inh,FLuc counter 3,A549 tox-2,ARE-Fluc inh
C=CCNc1nnc(-c2cccc3ccccc23)o1,nt,nt,nt,3%,7%,nt,nt,nt
Cc1ccc(OCC(O)Cn2c3ccccc3c3ccccc32)cc1 (configuration not stated),nt,2%,0%,-28%,?,nt,nt,nt
COc1cc2c(cc1OC)C1(NCC2)C(=O)Nc2ccccc21 (configuration not stated),1%[38.3 µM],-1%,0%,1%,-15%,nt,nt,nt
CC(C)(C)OC(=O)NCCCC[C@H](NC(=O)c1nc[nH]c1C(=O)NC(c1ccccc1)c1ccccc1)C(=O)OC(C)(C)C,2%,4%,-2%,?,3.7µM*,0%,?,21µM*
COC(=O)c1cc(Cl)c(NC(=O)/C=C/c2ccc(Cl)cc2)cc1OC,?,0%,0%,10%,nt,nt,nt,nt
CC1=C(C(=O)OC2CCCCC2)C(c2cccnc2)n2nnnc2N1 (configuration not stated),-3%,-1%,11%,-14%,8.2µM*,4%,-16%,?
CCCCN(CC)C(=O)CCNS(=O)(=O)c1ccc2c(c1)c(=O)n(C)c(=O)n2C,1%,-1%,2%,0%,-18%,nt,nt,nt
Cc1cnc(-n2ncc(C(=O)N(CCO)C(C)C)c2-c2cccs2)nc1-c1ccc(F)cc1,-1%,nt,nt,nt,nt,nt,nt,nt
COc1ccc(-c2csc(NC(=O)C3CCN(c4ncnc5sc(C)c(C)c45)CC3)n2)cc1OC,3%,3%,nt,-15%,4.1µM*,0%,-10%,6.5µM*
COc1cc2nc(C#N)nc(N)c2cc1OC,0%,nt,nt,nt,nt,nt,nt,nt
CCn1c(=NC(=O)CCS(=O)(=O)c2ccccc2)sc2cccc(OC)c21,1%,7%,nt,-23%,?,nt,nt,nt
COCC(C)n1c(C)cc(C(=O)COc2ccc(N(C)S(=O)(=O)c3ccc(NC(C)=O)cc3)cc2)c1C (configuration not stated),1%,10%,nt,2%,-7%,nt,nt,nt
CCc1ccccc1-n1nnc(-c2nsc(NC(=O)c3ccc(C)c(C)c3)n2)c1C,0%,-1%,1%,-4%,8.2µM*,-14%,-21%,21µM*
Cc1ccccc1/C=C/c1cc[n+](C)cc1,2%,14%,5%,-8%,1.3µM*,4%,-13%,23µM*
Cc1nn(-c2ccc(N3CCCCC3)nn2)c(C)c1CCC(=O)NCc1ccc(Cl)cc1,-1%,-3%,0%,0%,?,nt,nt,nt
CC(=O)N(C)C1=C(N2CCOCC2)C(=O)c2ccccc2C1=O,-7%[38.3 µM],-2%,-1%,8.2µM*,0.46µM*,-20%,16µM*,5.8µM*
Cc1ccccc1NC(=O)c1cccc2nc3ccccc3nc12,11%,0%,1%,-27%,5.2µM*,-11%,?,10µM*
COc1ccccc1C(=O)NC(=S)Nc1ccc(Cc2ccncc2)cc1,6%,7%,nt,-14%,5.8µM*,-1%,0%,21µM*
O=C(O)CCSc1ncnc2sc(-c3ccccc3)cc12,2%,-2%,-1%,-14%,2.1µM*,9.5µM*,-3%,6.5µM*
N=c1ccn(Cc2cccc(F)c2)cc1,0%,0%,-4%,?,2.1µM*,5%,-10%,5.8µM*
Cc1cccc(NC(=O)C2CCCN(S(=O)(=O)c3cccc4nonc34)C2)c1C (configuration not stated),0%,3%,?,8%,0%,nt,nt,nt
CC(C)c1ccc(Nc2ncnc3c2nc2n3CCCC2)cc1,?,0%,1%,-2%,-8%,nt,nt,nt
Cc1cccc(NC2=NC(C)(C)N=C(N)N2)c1,-1%,0%,-3%,-8%,5.2µM*,2%,-6%,4.6µM*
CCOc1ccc(-n2c(-c3ccccc3)c[n+]3c2CCC3)cc1,-1%,0%,2%,-6%,2.3µM*,1%,-10%,16µM*
C=CCOc1ccc(CN(C)C(=O)c2ccc(CNS(=O)(=O)c3ccc(C)c(C)c3)cc2)cc1,1%,1%,nt,?,9.2µM*,0%,-25%,?
SMILES,PINK1 expr mod,Nrf2 ARE act,Epigenetic derep,A549 tox-1,Nrf2 inh,FLuc counter 3,A549 tox-2,ARE-Fluc inh
Clc1cccc(Cl)c1CON/C=N/c1ncnc2sccc12,4%,0%,0%,-4%,?,nt,nt,nt
COc1cc(=O)n2c(c1C(=O)NC(C)c1ccco1)CCN(CC=C(C)C)CC2 (configuration not stated),-1%,nt,nt,nt,nt,nt,nt,nt
Cc1ccccc1-n1ncc2c(SCC(=O)NC3CCCC3)ncnc21,0%,0%,nt,-20%,8.2µM*,0%,-4%,15µM*
O=C(COc1ccccc1F)Nc1ccc2nc(SCC(=O)N3CCCC3)sc2c1,-1%,7%,-1%,-14%,?,nt,nt,nt
COC(=O)C12OCC34C(CC5C(C)=C(O)C(=O)CC5(C)C3C(O)C1O)OC(=O)C(OC(=O)C=C(C)C)C24 (configuration not stated),-6%,-1%,nt,?,0.016µM*,2%,?,0.012µM*
CN(C)c1ccc(/C=C/c2ccc3cc(F)ccc3n2)cc1,1%,nt,nt,nt,nt,nt,nt,nt
O=C(Nc1ccc(S(=O)(=O)N2CCOCC2)cc1)c1ccc(CN2CCc3ccccc3C2)cc1,2%,2%,0%,?,0.82µM*,-1%,2%,1.6µM*
Cc1cccc(OCCC(=O)NO)c1,4%,nt,nt,nt,nt,nt,nt,nt
COc1ccccc1N1CCN(c2nc(CNC(=O)c3ccc4c(c3)OCO4)nc3ccccc23)CC1,-1%,nt,nt,nt,nt,nt,nt,nt
Cc1cc(C)c2oc(-c3ccc(NC(=O)c4cc(Br)ccc4Cl)cc3)nc2c1,2%,3%,0%,1%,5.8µM*,-13%,-1%,7.3µM*
Cc1cc(C)cc(-n2ccn(CC(=O)c3ccc(F)cc3)c(=O)c2=O)c1,2%,0%,1%,2%,?,nt,nt,nt
COc1ccc(OC)c(C2=Nn3c(nnc3-c3ccc(OC)c(OC)c3)SC2)c1,nt,nt,nt,-4%,?,nt,nt,nt
